Laboratory results: PubChem BioAssay (Tox21)
Values joined by “and” are separate entries in the source; they are usually repeats but may differ in a detail not shown here. Identical values can stand only once. Results filed as inconclusive are left out. Entries that show only a call come without a potency. Active and inactive are the calls of the source. The call rests on the fitted dose curve; in most records, active means well fitted inhibition curve with a large enough effect in the repeat runs; inconclusive means weak or mixed curves; inactive means no such curve, though single readings can be large or run the other way.

Assay: qHTS assay to identify small molecule antagonists of the thyroid receptor (TR) signaling pathway (AID 743065); further: nearly all actives have a fitted effect of over 55% in size
Conditions: GH3.TRE-Luc, T3-stimulated luciferase inhibition, 23.5 h; series mostly up to 70.3 µM
From the text: U.S. Tox21 Program National Center for Advancing Translational Sciences [NCATS] NIH Chemical Genomics Center [NCGC] U.S. Environmental Protection Agency [EPA] National Institutes of Environmental Health Sciences [NIEHS] National Toxicology Program [NTP] U.S. Food and Drug Administration [FDA] Tox21 Assay Overview: Thyroid receptor (TR), a nuclear hormone receptor, plays an important role in development, proliferation, differentiation, metabolism, brain function, and cardiovascular system. […] To profile the Tox21 10K compound library in TR signaling, a cell-based GH3-TRE-Luc assay (GH3.TRE-Luc cell line, developed by the laboratory of Dr. Albertinka J. Murk, Wageningen University) was used to measure the inhibition of TR. GH3 (rat pituitary tumor) cells stably expressing a TR activity sensor consisting of two TR response elements and a luciferase reporter gene.
Tox21 Assay Protocol Summary: GH3.TRE-Luc cells were dispensed at 1500 cells/4 uL/well into 1536-well white solid bottom plates using a Multidrop Combi dispenser (Thermo Fisher Scientific Inc., Waltham, MA). After the assay plates were incubated at 37 C for 4 hours, 23 nL of library compound or DMSO controls was transferred to the assay plates by a pintool station (Kalypsys, San Diego, CA), followed by addition of 1 ul of T3 (1 nM, final concentration in the wells) to stimulate TR transactivation. The assay plates were incubated at 37 C for 23.5 h, and then 1 uL of CellTiter-Fluor reagent (Promega, Madision, WI) of measuring cytotoxicity was added to each well using a Bioraptr Flying Reagent Dispenser (FRD) workstation (Beckman Coulter, Indianapolis, IN, USA). The plates were incubated at 37 C and 5% CO2 for additional 30 min, and fluorescence intensity was measured by a ViewLux plate reader (PerkinElmer, Shelton, CT). For measuring luciferase reporter gene activity, 4 uL of ONE-Glo Luciferase Assay reagent (Promega) was added to each well using a Bioraptr FRD (Beckman Coulter), followed by 30 min incubation at room temperature. The luminescence intensity of plates was recorded by a ViewLux plate reader (PerkinElmer, Shelton, CT).
Potency means the concentration at half of the fitted maximal effect.

SMILES | Potency
COC(=O)c1ccccc1 | inactive
Nc1ccc(Cl)cc1Cl | inactive
Cc1ccc(C(=O)c2cc(O)c(O)c([N+](=O)[O-])c2)cc1 | 68.6 µM (active)
COC(=O)Nc1nc2ccc(S(=O)c3ccccc3)cc2[nH]1 (stereo not given) | 10.6 µM (active) and 15.3 µM (active)
OCCO | inactive
O=C(c1ccccc1)c1ccccc1O | inactive
Cc1[nH]c(=O)c(C#N)cc1-c1ccncc1 | inactive
NNc1ccc(C(=O)O)cc1 | inactive
O=C=Nc1ccc(Cc2ccc(N=C=O)cc2)cc1 | inactive
O=S(=O)(O)c1ccc(O)cc1 | inactive
CCOCCOCCO | inactive
Cc1ccc(C)c(O)c1C | inactive
CCCCNS(=O)(=O)c1ccccc1 | inactive
CCOC(=O)C(C#N)=C(c1ccccc1)c1ccccc1 | inactive
CCCCC(CC)COC(=O)c1ccc(N(C)C)cc1 (stereo not given) | inactive
O=C(c1ccccc1)c1ccc(O)cc1O | inactive
c1ccc2c(c1)Oc1ccccc1S2 | inactive
C=CC(C)(CCC=C(C)C)OC(C)=O (stereo not given) | inactive
COC(C)COC(C)COC(C)CO (stereo not given) | inactive
Nc1ncn([C@@H]2O[C@H](CO)[C@@H](O)[C@H]2O)c(=O)n1 | 7.5 µM (active) and 9.69 µM (active)

SMILES | Potency
c1cc(N(CC2CO2)CC2CO2)ccc1OCC1CO1 (stereo not given) | 4.86 µM (active) and 3.86 µM (active)
Oc1ccc(O)cc1 | 21.1 µM (active) and 30.5 µM (active) and 30.6 µM (active)
O=[N+]([O-])c1ccc2c(c1)Cc1ccccc1-2 | inactive
O=C(Nc1ccc(Cl)cc1)Nc1ccc(Cl)c(Cl)c1 | 2.66 µM (active) and 2.72 µM (active) and 2.73 µM (active)
CCCCC(CC)COCC1CO1 (stereo not given) | inactive
COc1c(Cl)c(Cl)c(Cl)c(Cl)c1Cl | inactive
COc1cc([C@@H]2c3cc4c(cc3[C@H](O)[C@H]3COC(=O)[C@H]23)OCO4)cc(OC)c1OC | 29.8 nM (active) and 24.3 nM (active)
CC1=CCC(C(C)(C)O)CC1 (stereo not given) | inactive
Cc1cc2nc3c(=O)[nH]c(=O)nc-3n(C[C@H](O)[C@H](O)[C@H](O)CO)c2cc1C | inactive
CCCCCCCCCC(=O)OC | inactive
CC(C)OB(OC(C)C)OC(C)C | inactive
CC(C)=CCC/C(C)=C\CO | inactive
CN1C(C(=O)Nc2ccccn2)=C(O)c2ccccc2S1(=O)=O | inactive
C/C=C/C(=O)O | inactive
CN(C)C(=N)N=C(N)N | inactive
CC(C)OC=O | inactive
COc1ccccc1/C=C/C=O | 62.8 µM (active)
O=C(/C=C/c1ccccc1)OCc1ccccc1 | inactive
CCCCOCCOCCO | inactive
CCC(C)c1ccccc1O (stereo not given) | inactive
